Measured values reported in PubChem BioAssay (NCI).
Compounds without any hit were thinned out: in the full panel of roughly 83,000, 20% have a hit.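 Percent growth is the endpoint: 0 to 100 indicates growth inhibition (40 means 60% inhibition), 0 means no net growth, and negative values indicate cell death.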 Activity calls are given as the source filed them. The calls were made as follows: active = growth percent below 10; inactive = the rest.

Key:
Assay in all cases: NCI-60 one-dose screen, 48 h (100 = growth as untreated, 0 = no growth, -100 = all killed)
Details in all cases: 10 µM unless noted
SK-MEL-2 melanoma = tested on: SK-MEL-2 melanoma
EKVX NSCLC = tested on: EKVX NSCLC
SN12C renal = tested on: SN12C renal
UO-31 renal = tested on: UO-31 renal
TK-10 renal = tested on: TK-10 renal
ACHN renal = tested on: ACHN renal
A498 renal = tested on: A498 renal
CCRF-CEM leukemia = tested on: CCRF-CEM leukemia
MOLT-4 leukemia = tested on: MOLT-4 leukemia

Measured: growth

Nc1nc(Cl)cc(NCc2ccc(CNc3cc(Cl)nc(N)n3)cc2)n1
inactive: SK-MEL-2 melanoma 74.1% | EKVX NSCLC 70.4% | SN12C renal 106% | UO-31 renal 84.3% | TK-10 renal 124% | ACHN renal 92.7% | A498 renal 73.7% | CCRF-CEM leukemia 107% | MOLT-4 leukemia 70.7%

CN1CCN(Cn2nc(-c3cc(Cl)cc(Cl)c3Cl)n(/N=C/c3ccc(Cl)cc3)c2=S)CC1
inactive: SK-MEL-2 melanoma 97.6% | EKVX NSCLC 118% | SN12C renal 96.4% | UO-31 renal 88% | TK-10 renal 94.6% | ACHN renal 100% | A498 renal 97.8% | CCRF-CEM leukemia 33.4% | MOLT-4 leukemia 59%

O=C(NC(=S)Nc1ccc(Cl)cc1)c1ccccc1
inactive: SK-MEL-2 melanoma 108% | EKVX NSCLC 78.7% | SN12C renal 98.4% | UO-31 renal 83.1% | TK-10 renal 117% | ACHN renal 101% | A498 renal 103% | CCRF-CEM leukemia 102% | MOLT-4 leukemia 72.8%

CC(=O)N[C@@H](CNC(=O)c1cc(NC(=O)c2cc(NC(=O)c3cc(NC(=O)c4nccn4C)cn3C)cn2C)cn1C)CC(=O)Nc1cn(C)c(C(=O)Nc2cc(C(=O)Nc3cc(C(=O)Nc4cc(C(=O)NCCCN(C)CCCNC(=O)c5cccc(C(=O)O)c5)n(C)c4)n(C)c3)n(C)c2)n1
inactive: SK-MEL-2 melanoma 89.4% | EKVX NSCLC 102% | SN12C renal 100% | UO-31 renal 77.1% | TK-10 renal 93.1% | ACHN renal 75.1% | A498 renal 92.9% | CCRF-CEM leukemia 103% | MOLT-4 leukemia 120%

CC(C)(C)NCC(O)COc1c(Br)c(Br)c(Br)c2c1OC(C)(C)C2 (stereo unspecified)
active: SK-MEL-2 melanoma -71.9% | UO-31 renal -81.8% | TK-10 renal -77.8% | ACHN renal -60.1% | A498 renal -6.49% | CCRF-CEM leukemia -62.5% | MOLT-4 leukemia -56.1%
inactive: EKVX NSCLC 50.1% | SN12C renal 33.2%

Cc1cc(N2CCOCC2)nc(N(CCNc2ccnc3cc(Cl)ccc23)Cc2ccco2)n1
active: CCRF-CEM leukemia -11.3% | MOLT-4 leukemia 5.1%
inactive: SK-MEL-2 melanoma 23.3% | EKVX NSCLC 56.7% | SN12C renal 47.5% | UO-31 renal 24.3% | TK-10 renal 10.9% | ACHN renal 27% | A498 renal 50.9%

C[C@H]1C=C(C[C@@H](O)CCCCCCCCCC[C@@H](O)[C@H]2CCC(=O)O2)C(=O)O1
inactive: SK-MEL-2 melanoma 80.2% | EKVX NSCLC 91% | SN12C renal 117% | UO-31 renal 82% | TK-10 renal 100% | ACHN renal 96.8% | A498 renal 163% | CCRF-CEM leukemia 78.5% | MOLT-4 leukemia 112%

COc1cc(/C=C/C(=O)c2c(C)[n+]([O-])c3ccccc3[n+]2[O-])ccc1O
inactive: SK-MEL-2 melanoma 83.8% | EKVX NSCLC 84.5% | SN12C renal 101% | UO-31 renal 80.4% | TK-10 renal 55.9% | ACHN renal 95.4% | A498 renal 101% | CCRF-CEM leukemia 124% | MOLT-4 leukemia 126%

COc1ccc(C(=O)Cn2cnc3c(Nc4cc(C(=O)Nc5ccc(N6CCN(CCO)CC6)cc5)ccc4C)ncnc32)cc1
inactive: SK-MEL-2 melanoma 100% | EKVX NSCLC 99% | SN12C renal 104% | UO-31 renal 87.6% | TK-10 renal 102% | ACHN renal 103% | A498 renal 111% | CCRF-CEM leukemia 105% | MOLT-4 leukemia 90%

COc1cc(/C=C/C(=O)N2CCC=CC2=O)cc(OC)c1OC
inactive: SK-MEL-2 melanoma 74.9% | EKVX NSCLC 57.1% | SN12C renal 45.1% | UO-31 renal 57.7% | TK-10 renal 38.7% | A498 renal 98.7% | CCRF-CEM leukemia 15% | MOLT-4 leukemia 42.1%
active: ACHN renal -7.71%

COc1ccc(-c2c(C#N)cnc(N)c2-c2nc3cc(C)c(C)cc3[nH]2)cc1
inactive: SK-MEL-2 melanoma 41.4% | EKVX NSCLC 63% | SN12C renal 80.7% | UO-31 renal 83.9% | TK-10 renal 48.6% | ACHN renal 53.2% | A498 renal 82.9% | CCRF-CEM leukemia 90.5% | MOLT-4 leukemia 104%

O=[N+]([O-])c1ccc(NS(=O)(=O)c2cc(Cl)ccc2Cl)c2ccccc12
inactive: SK-MEL-2 melanoma 18.7% | EKVX NSCLC 50.9% | SN12C renal 45.8% | UO-31 renal 43% | TK-10 renal 75.8% | ACHN renal 78.9% | A498 renal 23.9% | CCRF-CEM leukemia 29.1% | MOLT-4 leukemia 46.8%

COc1ccc2c(c1)/C(=C/c1c(-c3cc(OC)c(OC)c(OC)c3Br)nc3sccn13)C(=O)N2
inactive: SK-MEL-2 melanoma 87.3% | EKVX NSCLC 84.6% | SN12C renal 120% | UO-31 renal 83.3% | TK-10 renal 118% | ACHN renal 86.5% | A498 renal 108% | CCRF-CEM leukemia 81% | MOLT-4 leukemia 73.2%

Nc1nc(Cl)cc(NCCCCNc2cc(Cl)nc(N)n2)n1
inactive: SK-MEL-2 melanoma 87.6% | EKVX NSCLC 102% | SN12C renal 126% | UO-31 renal 96.5% | TK-10 renal 111% | ACHN renal 107% | A498 renal 174% | CCRF-CEM leukemia 84.5% | MOLT-4 leukemia 94.8%
